Reference: PubChem BioAssay AID2530 (National Center for Advancing Translational Sciences (NCATS), 2010)
Inconclusive results are not listed. Entries that show only a call come without a potency. Active and inactive are the calls of the source. Calls come from the whole dose curve; as a rule, active = well fitted inhibition curve with a large enough effect; inconclusive = small, poorly fitted or top-dose-only effect; inactive = flat fitted curve, though single readings scatter.

What follows are compounds tested against Luciferin 4-monooxygenase (Photuris pensylvanica) (UniProt Q27757) (assay: Secondary Assay for Luciferase (Kinase-Glo TM) Inhibition Counterscreen). Settings: Kinase-Glo luciferase enzyme, luminescence; series mostly up to 58.1 µM.
Outline: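 Kinase-Glo firefly-type luciferase with 10 uM ATP in 50 mM imidazole pH 7.2, 50 mM KCl, 7 mM MgCl2, 0.01% Tween 20, 0.05% BSA. Luminescence read after 8 min at ambient temperature, normalized to DMSO and 40 uM SIB 1757, then Hill-fitted.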
Potency is the fitted concentration of half-maximal effect.

SMILES | Potency
Cc1cc(N2C(=O)c3ccccc3C2=O)no1 | inactive
Cc1sc2nc(CN3CCN(c4ccc(O)cc4)CC3)[nH]c(=O)c2c1C | inactive
O=S1(=O)N=C(Oc2ccc(Cl)cc2)c2ccccc21 | inactive
O=C1CCc2cc(S(=O)(=O)Nc3ccncc3)ccc2N1 | inactive
Cc1ccc(N2C(=O)c3ccccc3C2=O)c(C)c1 | inactive
Nc1ccc2nc(-c3ccccc3)sc2c1 | 11.6 µM (active)
O=C1CCc2cc(S(=O)(=O)Nc3ccc(Cl)cc3)ccc2N1 | inactive
O=C1c2ccccc2C(=O)N1Cc1ccccn1 | inactive
O=C1c2ccccc2-c2nnc(-c3ccccc3)cc21 | 4.11 µM (active)
O=S1(=O)N=C(Oc2cccc(Cl)c2)c2ccccc21 | inactive
O=C1C=CC(=O)N1c1cccc(-c2ccccc2)c1 | inactive
Nc1ncnc2c1ncn2C1OC(COP(=O)(O)O)C(O)C1O (stereo not drawn) | 4.61 µM (active)
Cc1ccc(NS(=O)(=O)c2ccc(F)cc2)cc1C | inactive
Cc1ccc(NS(=O)(=O)c2ccc3c(c2)CC(=O)N3C)cc1C | inactive
CC(=O)N(C1=C(Cl)C(=O)c2ccccc2C1=O)C1CCCCC1 | inactive
Cc1ccc(NS(=O)(=O)c2cc3c(cc2Br)NC(=O)CO3)cc1C | inactive
O=C1c2ccccc2C(=O)N1c1cccc(Cl)c1 | inactive
COc1ccccc1N1C(=O)c2ccccc2C1=O | inactive
Cc1ccc(NS(=O)(=O)c2cc3c(cc2C)NC(=O)CO3)cc1C | inactive

SMILES | Potency
Cc1ccc(NS(=O)(=O)c2ccc3c(c2)NC(=O)CO3)cc1C | inactive
Cc1ccc(S(=O)(=O)/N=C2/C=C(Sc3ncn[nH]3)C(=O)c3ccccc32)cc1 | inactive
CN(C)c1ccc(N=Nc2nc3ccccc3n2C)cc1 | 9.19 µM (active)
Cc1ccc(C(=O)N2c3ccccc3CC2C)o1 (stereo not drawn) | 18.3 µM (active)
O=C1c2ccccc2C(=O)N1c1cnc2ccccc2c1 | inactive
Cc1ccc(NS(=O)(=O)c2cc3c(cc2Cl)NC(=O)CO3)cc1C | inactive
COc1cc(F)c(S(=O)(=O)N2CCCN(S(=O)(=O)c3cccc(N)c3)CC2)c(F)c1 | inactive
CCCCN1C(=O)c2ccccc2C1=O | inactive
CCNc1cccc(S(=O)(=O)N2CCN(S(=O)(=O)c3ccc4c(c3)OCCO4)CC2)c1 | inactive
Cc1ccc(NS(=O)(=O)c2cc3c(cc2N2CCCCC2)NC(=O)CC3)cc1C | inactive
Oc1ccc(O)c2c1C1c3ccccc3C2c2ccccc21 | inactive
O=S(=O)(Nc1ccc(O)c(NS(=O)(=O)c2ccccc2)c1)c1ccccc1 | inactive
O=C1c2ccccc2C(=O)N1c1cncc2ccccc12 | inactive
COc1ccc(OC2=NS(=O)(=O)c3ccccc32)cc1 | inactive
Cc1ccc(NS(=O)(=O)c2ccc3c(c2)CCC(=O)N3)cc1 | inactive
Cc1ccc(NS(=O)(=O)c2cc3c(cc2Cl)CCC(=O)N3)cc1C | inactive
COc1ccc(N=Nc2n(C)c3ccccc3[n+]2C)cc1 | 10.3 µM (active)
O=C1c2ccccc2C(=O)N1c1ccccc1O | inactive
O=C1c2ccccc2C(=O)N1c1ccccn1 | inactive
